PubChem BioAssay AID1347417 (National Center for Advancing Translational Sciences (NCATS), 2020)
Out of some 120,000 compounds screened, about 5,300 (4.4%) were called active. Another 22% or so got no clear call; they are omitted. The list comes from a sample in which actives are over-represented; it also holds similar structures and randomly drawn compounds. Entries that show only a call come without a potency. Unmarked numbers belong to inactive results. Calls follow the shape of the dose curve; as a rule, active = well fitted inhibition curve with a large enough effect; inconclusive = small, poorly fitted or top-dose-only effect; inactive = no such curve, though single readings can be large or run the other way.
Potency is read from the fitted curve at half-maximal effect.

Assay: qHTS Primary assay for Inhibitors of Plasmodium falciparum Dd2 growth in vitro; also: nearly all actives have a fitted effect of over 65% in size
Conditions: P. falciparum Dd2 growth, SYBR Green, 72 h; series mostly up to 28.9 µM
Text: Malaria, a parasitic disease spread to humans through the bite of a Plasmodium infected Anopheles mosquito, continues to be a global health burden affecting millions of people, with an estimated 228 million cases and 405,000 deaths in 2018. Concerns about safety and limitations of current antimalarial treatments strongly emphasize the need to develop new therapeutic options. The scarce number of chemotypes and validated drug targets with efficacy against the liver stage, have hindered development of new antimalarials. To address this, a chemoprophylactic drug discovery effort was conducted through a combined phenotypic high-throughput asexual blood stage and liver stage screen, providing a robust foundation to identify liver-stage active lead chemotypes. Compounds were initially screened against Plasmodium falciparum Dd2 strain parasites using a in vitro SYBRGreen-1 based 72 hr proliferation assay to identify novel chemotypes to advance to liver stage assays. NIH/NCATS Early Translation Branch Assay Submitter (PI): Anton Simeonov Ph.D.
Malaria-vivax Assay Protocol: PROTOCOL TABLE (as described by Inglese et al., 2007) SEQUENCE No. (e.g., 1, 2, 3, etc.); […] (e.g., Cells, Incubation, Reagent, etc.); VALUE; DESCRIPTION SEQUENCE, Parameter, Description 1; Reagent; 3 uL complete malaria growth medium, 1536 TC treated Black clear bottom plate 2; Controls; 23 nL positive control artesunate (300 nM final) to column 1; Neutral control DMSO to columns 2-4 3; Compound; 23 nL of compounds in dose response concentration (29 uM to 0.5 nM final) 4; Reagent; 5 uL malaria infected red blood cells (2.5% hematocrit final, 0.3% parasitemia 5; Time; 72 hours at 37C (5% O2, 5% CO2, 90% N2; 95% Rh) 6; Reagent; 2 uL lysis buffer/SYBRGreen-1, 25 sec shake immediately following dispense 7; Time; ~16 hours at 37C (5% O2, 5% CO2, 90% N2; 95% Rh) 8; Detector; EnVision (PerkinElmer) bottom read at 485/14nm excitation and 535/25 nm emission NOTES (numbers refer to sequence above): 1; Complete Malaria Growth Media: 1X RPMI-1640 w/L-glutamine, 5.5g/L Albumax II, 367 uM Hypoxanthine, 25 mM HEPES, 0.25% Sodium Bicarbonate, 35 uM Gentamicin sulfate 2; Controls were added using the Kalypsis Pintool (Wako USA) equipped with 1536 pinhead 3; Compounds were added in a 7-point, titration with a high final concentration of 29 uM by Pintool from seven inter-plate titrations of library plates and two DMSO control plates at the beginning and end (see Yasgar et al., 2008). 4; Red blood cells infected with Plasmodium falciparum Dd2 parasites were used. 6; Lysis buffer: 20 mM Tris-HCl, 10 mM EDTA, 0.16% Saponin, 1.6% Triton-X, 10X SYBR Green. REFERENCE: Inglese J, Shamu CE, Guy RK. 2007. Reporting data from high-throughput screening of small-molecule libraries. Nat Chem Biol. doi:10.1038/nchembio0807-438 Yasgar A, Shinn P, Jadhav A, Auld D, Michael S, Zheng W, Austin CP, Inglese J, Simeonov A. 2008. Compound Management for Quantitative High-Throughput Screening. J Lab Autom 13:79-89. doi:10.1016/j.jala.2007.12.004
With `COCc1cc(C[C@@H]2CC[C@H](O)[C@@H](CN(CC3CCCCC3)CC3CCCCC3)O2)no1` the Potency was 3.16 µM (active).
With `OCc1cccc(-c2cc(C3=CCOCC3)c3cncn3c2)c1` the Potency was “inactive”.
With `COCCCNc1nc2c(S(=O)(=O)c3ccc(C(C)C)cc3)nnn2c2ccccc12` the Potency was “inactive”.
With `CCOc1ccccc1C(=O)N1CCC(Oc2ncccc2C(=O)N(C)C)C1` (configuration not stated) the Potency was “inactive”.
For `CN(Cc1ccc(-c2ccccc2)cc1)C(=O)c1ccccc1F`, the Potency was “inactive”.
In the case of `Cc1ccc(Cl)cc1NC(=O)CN1C(=O)NC2(CCC(C)CC2)C1=O` (configuration not stated), the Potency is reported as “inactive”.
In the case of `CCN1CCN(C(=O)C23CCCC=C2N(C2CCCC2)C(=O)CC3)CC1` (configuration not stated), the Potency is reported as “inactive”.
In the case of `CCOc1cc(=O)n2c(c1C(=O)Nc1ccc(F)cc1F)CCCC2`, the Potency is reported as “inactive”.
With `CC(=O)N1CCN(c2ccc3nnc(-c4ccc(C)cn4)n3n2)CC1` the Potency was “inactive”.
With `c1cc(CN2CCCCCC2)cc(-c2nc(C3CCOC3)no2)c1` (configuration not stated) the Potency was 8.91 µM (active).
For `O=C(NCC1CC1)c1nc2c(o1)CCN(Cc1cccc(F)c1F)CC2`, the Potency was “inactive”.
For `COc1ccc(N2CC(c3noc(-c4ccc(C(C)(C)C)cc4)n3)CC2=O)cc1` (configuration not stated), the Potency was “inactive”.
For `COCC(=O)Nc1nc2c(s1)C[C@@H]1[C@](C)(CO)[C@H](O)CC[C@@]1(C)[C@@H]2CC(=O)NCCN1CCOCC1`, the Potency was “inactive”.
In the case of `Cn1cnc(C(=O)N2CCC(OC3CCN(S(C)(=O)=O)CC3)CC2)c1`, the Potency is reported as “inactive”.
With `Cc1noc(C)c1[S+](=O)([O-])N1CCCCC12Cc1ccccc1NC2=O` (configuration not stated) the Potency was “inactive”.
With `O=C(NCC1(COc2cccnc2)C[C@@H](O)[C@@H](O)C1)C1CCCC1` (some centres not stated) the Potency was “inactive”.
In the case of `Cc1ccc(S(=O)(=O)Nc2nc3c(s2)C[C@@H]2[C@](C)(CO)[C@H](O)CC[C@@]2(C)[C@@H]3CC(=O)O)cc1`, the Potency is reported as “inactive”.
With `Cc1cccc(C(=O)N2CCC(OC3CCN(Cc4ccccc4)CC3)CC2)c1` the Potency was 3.98 µM (active).
With `CN1CCCCCCN(C(=O)C2CCOCC2)[C@H]2CCC[C@H]2C1=O` the Potency was “inactive”.
With `CN1c2cc(C(=O)Nc3ccccc3)ccc2C(=O)N2CCCCCC21` (configuration not stated) the Potency was “inactive”.
For `CN(Cc1cccn1C)Cc1ccnn1C`, the Potency was “inactive”.
In the case of `CC(C)NC(=O)Cc1ccc(N(Cc2cccc(F)c2)C(=O)c2ccco2)cc1`, the Potency is reported as “inactive”.
With `COc1cccc(C2Cn3nnc(-c4nc(-c5ccccc5F)no4)c3CO2)c1` (configuration not stated) the Potency was “inactive”.
For `CCc1noc(-c2nnn3c2COC(c2ccc(OC)cc2)C3)n1` (configuration not stated), the Potency was “inactive”.
In the case of `CC1=C[C@@H](CN2CCCC2)[C@H](C(C)C)C[C@H]1Cc1nnc(-c2ccc([N+](=O)[O-])cc2)o1`, the Potency is reported as 1.78 µM (active).
With `CCOC(=O)c1c(C)oc2nc(C)nc(N3CCN(c4ccc(OC)cc4)CC3)c12` the Potency was 10 µM (active).
With `COc1ccc2c(c1)c(=O)c(C(=O)c1ccccc1)cn2CC(=O)Nc1ccc2c(c1)OCCO2` the Potency was “inactive”.
In the case of `O=C(c1cc(F)ccc1F)N1CCC2(CC1)CC(N(Cc1ccccc1)C1CC1)CCO2` (configuration not stated), the Potency is reported as “inactive”.
For `Cc1ccccc1-c1[nH]nc2ncc(-c3ccccc3)nc12`, the Potency was 3.98 µM (active).
For `CC(=O)c1cc(CN2CCn3nc(C(O)c4ccnn4C)cc3C2)cs1` (configuration not stated), the Potency was “inactive”.
In the case of `C[C@@H](NC(=O)COc1ccccc1)c1c(-c2ccc(F)cc2)noc1C(=O)O`, the Potency is reported as “inactive”.
For `N#Cc1ccccc1NC(=O)c1cc2n(n1)CC(c1ccc(Br)cc1)OC2` (configuration not stated), the Potency was “inactive”.
With `Cc1noc([C@@H]2CN(Cc3ccc(C)o3)C[C@H]2CO)n1` the Potency was “inactive”.
In the case of `Cc1cccc(CC(=O)N2C[C@@H](COc3ccccc3)[C@H](C(N)=O)C2)c1`, the Potency is reported as “inactive”.
For `CCc1ccc(CNCc2c(C(=O)O)n(Cc3ccc(F)cc3Cl)c3cc(OC)ccc23)cc1`, the Potency was “inactive”.
In the case of `O=C(C1CCOCC1)N1CCC2(CC1)CC(N1CCCC1)CCO2` (configuration not stated), the Potency is reported as “inactive”.
With `O=C(c1nc2c(o1)CCN(Cc1ccccc1F)CC2)N1CCOCC1` the Potency was “inactive”.
`COc1ccc(O[C@H]2COCCN(S(=O)(=O)c3c(C)noc3C)C2)cc1` showed an activity, negative = inhibition of -24.8% [at 44.1 µM].
With `O=C(NCc1ccc(F)cc1)N1CCC(n2cnnc2C2CC2)C1` (configuration not stated) the Potency was “inactive”.
In the case of `O=C(NCCc1cn[nH]c1)[C@H]1CCC[C@@H](O)C1`, the Potency is reported as “inactive”.
With `CC(C)C(=O)N1CCOc2ccc(CN3CCc4ccccc4C3)cc2C1` the Potency was “inactive”.
With `CCOC(=O)c1c(C)[nH]c(CCC(=O)NCCCN2CCN(c3cc(C)ccc3C)CC2)c1C` the Potency was 10 µM (active).
With `Cc1ccc(-c2noc([C@@H]3CCCN3C(=O)c3cc(Cl)ccc3F)n2)cc1` the Potency was “inactive”.
For `Cc1ccc2c(c1)N(CC(=O)NCCCN1CCCCC1)C(=O)c1cccnc1O2`, the Potency was “inactive”.
For `CC(C)(C)OC(=O)N1CCC(c2c(C(=O)Nc3ccc4c(c3)OCO4)cnn2-c2ccccc2)CC1`, the Potency was 5.01 µM (active).
In the case of `N#Cc1ccc(OCC2CN(Cc3c[nH]c4ccccc34)C(=O)c3c(ccnc3-c3ccc(OCC(=O)O)cc3)O2)cc1` (configuration not stated), the Potency is reported as “inactive”.
In the case of `CCOc1ccccc1CNC(=O)c1ccc2c(c1)nc1n2CCC(C)C1` (configuration not stated), the Potency is reported as “inactive”.
